What follows are sequences tested against C1orf115 (assay: pooled miR-30 sensor sort-seq; sequence = guide strand). Conditions: shRNA.
Further: reference of the scale not given here.

Row | Sequence | sensor-assay potency score (higher = more potent)
1 | TACTTCTTCAGCTTCCTCCGGT | 0.808
2 | TTCCTCCGGTACCTCTTCCTGG | -1.14
3 | TGACTCTAGTAACATCCTCTTC | -1.03
4 | TTGAGGAATAAACAGCTCCTTA | -1.12
5 | TTGCAGGCCGATGACCACGTAG | -1.3

What follows are sequences tested against C1orf131 in the same assay as above. Conditions: shRNA.

Row | Sequence | sensor-assay potency score (higher = more potent)
6 | TTTCTTGATATCAACTGGGCTC | -0.367
7 | TAAATTACTAGATTCTTGGTTC | 0.886
8 | TTCTTTATGATCTTCTTCTGTT | -0.273
9 | TTTTTCTTGAAAATATCTGTTT | -0.422
10 | TTGAATTTTCCAACCTGTCCAA | 0.318
11 | TTTGGATTTCCTGTCCTCCTGT | 0.0328
12 | TAACCCGTGATACCAAACCGGT | -1.37
13 | TTTAATGTAAACTACTAGCATT | -0.73
14 | TTGTAATTCACATAACTCTTTT | -0.919
15 | TTCTGTACCTCCAAAGTCGTAA | -0.764
16 | TTATGATCTTCTTCTGTTCTGT | -0.0808
17 | TATTTTCTTGATATCAACTGGG | 0.559

What follows are sequences tested against C1orf168 in the same assay as above. Conditions: shRNA.

Row | Sequence | sensor-assay potency score (higher = more potent)
18 | TTGACATGTAAACTGAAACTGA | -0.315
19 | TAGAAGCAAACTAACCATCTGC | 0.515
20 | TATCACTAGATTTTGTTCGGTG | 0.284
21 | TTCTAGGAGAGAAACTTTCTGA | -0.177
22 | TTTCTGATTCTTCAGCACCGTT | -1.25
23 | TTGATGACAATAATCTCTTTGT | -0.247
24 | TTTCACATTCTCTTGAACTGAC | 0.742
25 | TATTAGAAGCAAACTAACCATC | -0.751
26 | TTTCTTGAAGAATTGCTGCAGT | 0.0759
27 | TTTGTTTCCAGCTTTTTCCTGG | 0.241
28 | TAGACATTGAAAGATAACCTTT | -0.653
29 | TTCTCTTGAACTGACAGTGAAG | -0.905

These sequences were tested against C1orf61 in the same assay as above. Conditions: shRNA.

Row | Sequence | sensor-assay potency score (higher = more potent)
30 | AACCAGATGAAGTACATTCTTC | -0.97
31 | TTGAGAGGTCCTGAGTGGCAGG | -0.741
32 | AAGATCATGGAATTTCTCCTGA | 0.708
33 | TTTGGTCTCCCAACTTAGCCAT | -0.53
34 | TATAGATCTTGGTTAGACATGG | -0.143
35 | TCGGGGACTTGAGAGGTCCTGA | -0.479
36 | TTCTTTTTGGTCTCCCAACTTA | -0.917
37 | TCTATCGTCCACACGGAGGAAG | -0.948
38 | TTGTGCTGCCTGGAGGACGAGG | -1.4
39 | TTCTTCTTTTTGGTCTCCCAAC | -1.55
40 | TTGGTCTCCCAACTTAGCCATG | -1.74

Source: the OligoGym collection
